Holding throughout (experiment): yeast three-hybrid, YBZ-1, SC-Leu-His + 0.5 mM 3-AT, 4 days
What all share (conditions): tags: N-Gal4 AD-HA kept; label: inside an RPR1-promoter hybrid RNA with tandem MS2 sites; ssRNA

For assay [1], the target named is PUM1 PUF domain R3-MFG (Homo sapiens, UniProt Q14671 828-1176, C935M;R936F;Q939G). The essentials:
(§1)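 Pumilio-1 PUF domain libraries, randomized at the three base-contacting residues of each repeat, were co-expressed with matching RNA elements from a centromeric plasmid in strain YBZ-1, which carries a LexA–MS2 coat fusion and a HIS3 reporter. Transformants grew for four days on SC-Leu (input) or on SC-Leu-His + 0.5 mM 3-AT (selection), and the repeat regions were PCR-amplified and Illumina-sequenced. The interaction score is the log change in variant frequency from input to selection. That logarithm is base 2, with a pseudocount of 1 where a variant was absent.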

The target of assay [2] is PUM1 PUF domain R3-YRV (Homo sapiens, UniProt Q14671 828-1176, C935Y;Q939V). The essentials: as §1
Assay [3] deals with PUM1 PUF domain R3-FCR (Homo sapiens, UniProt Q14671 828-1176, C935F;R936C;Q939R). An outline of the steps: as §1
In assay [4] the target is PUM1 PUF domain R5-KAC (Homo sapiens, UniProt Q14671 828-1176, C1007K;R1008A;Q1011C). The essentials: as §1
Assay [5] has as its target PUM1 PUF domain R5-NSD (Homo sapiens, UniProt Q14671 828-1176, C1007N;R1008S;Q1011D). An outline of the steps:
as §1

Assay [6] has as its target PUM1 PUF domain R4-INC (Homo sapiens, UniProt Q14671 828-1176, N971I;H972N;Q975C). The essentials: as §1
The target in assay [7] is PUM1 PUF domain R1-KCR (Homo sapiens, UniProt Q14671 828-1176, S863K;R864C;Q867R). The essentials:
as §1

The target in assay [8] is PUM1 PUF domain R1-RYE (Homo sapiens, UniProt Q14671 828-1176, S863R;R864Y;Q867E). The essentials: as §1
Assay [9] has as its target PUM1 PUF domain R1-KDR (Homo sapiens, UniProt Q14671 828-1176, S863K;R864D;Q867R). An outline of the steps: as §1
For assay [10], the target named is PUM1 PUF domain R7-LTV (Homo sapiens, UniProt Q14671 828-1176, S1079L;N1080T;E1083V). The essentials:
as §1

In assay [11] the target is PUM1 PUF domain R3-LWK (Homo sapiens, UniProt Q14671 828-1176, C935L;R936W;Q939K). The essentials: as §1
The target in assay [12] is T1, PUM1 PUF domain R6-FYM (Homo sapiens, UniProt Q14671 828-1176, N1043F;Q1047M).
T1 sequence: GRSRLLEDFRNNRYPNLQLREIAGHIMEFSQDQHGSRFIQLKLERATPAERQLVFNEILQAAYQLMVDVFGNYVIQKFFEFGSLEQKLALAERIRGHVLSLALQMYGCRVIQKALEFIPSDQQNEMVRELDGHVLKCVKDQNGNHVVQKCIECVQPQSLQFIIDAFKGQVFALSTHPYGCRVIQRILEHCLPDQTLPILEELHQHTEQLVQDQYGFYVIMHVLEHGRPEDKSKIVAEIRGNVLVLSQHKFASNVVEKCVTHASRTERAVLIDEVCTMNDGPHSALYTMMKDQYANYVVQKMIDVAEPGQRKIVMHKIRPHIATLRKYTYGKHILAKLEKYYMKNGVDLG
An outline of the steps:
as §1

Assay [13] addresses PUM1 PUF domain R3-VRN (Homo sapiens, UniProt Q14671 828-1176, C935V;Q939N). The essentials:
as §1

Assay [14] concerns the target PUM1 PUF domain R5-GKC (Homo sapiens, UniProt Q14671 828-1176, C1007G;R1008K;Q1011C). An outline of the steps: as §1
Assay [15] addresses PUM1 PUF domain R3-DFA (Homo sapiens, UniProt Q14671 828-1176, C935D;R936F;Q939A). An outline of the steps: as §1
Assay [16] concerns the target PUM1 PUF domain R5-GFI (Homo sapiens, UniProt Q14671 828-1176, C1007G;R1008F;Q1011I). An outline of the steps:
as §1

Assay [17] has as its target T2, PUM1 PUF domain R6-NRR (Homo sapiens, UniProt Q14671 828-1176, Y1044R;Q1047R).
T2 sequence: T1 sequence with F216N, Y217R, M220R
The essentials: as §1

For assay [18], the target named is PUM1 PUF domain R5-RQD (Homo sapiens, UniProt Q14671 828-1176, C1007R;R1008Q;Q1011D). The essentials:
as §1

Assay [19] addresses PUM1 PUF domain R5-KLC (Homo sapiens, UniProt Q14671 828-1176, C1007K;R1008L;Q1011C). An outline of the steps: as §1
Assay [20] has as its target PUM1 PUF domain R5-LWR (Homo sapiens, UniProt Q14671 828-1176, C1007L;R1008W;Q1011R). An outline of the steps: as §1

Numbering of substitutions follows the chain as printed.

PUM1 PUF domain R7-LTV, sequence (Q14671 828-1176 S1079L/N1080T/E1083V): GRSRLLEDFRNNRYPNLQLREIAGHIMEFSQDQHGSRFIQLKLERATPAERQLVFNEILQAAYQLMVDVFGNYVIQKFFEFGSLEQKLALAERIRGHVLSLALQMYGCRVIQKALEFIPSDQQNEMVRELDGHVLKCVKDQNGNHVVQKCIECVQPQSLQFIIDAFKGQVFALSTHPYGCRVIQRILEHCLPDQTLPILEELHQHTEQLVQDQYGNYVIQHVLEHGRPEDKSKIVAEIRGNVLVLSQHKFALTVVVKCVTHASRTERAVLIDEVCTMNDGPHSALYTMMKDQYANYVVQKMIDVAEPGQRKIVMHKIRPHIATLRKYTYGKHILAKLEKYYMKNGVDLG

Turning to “GGCUAGAACUAGUGGAUCCCCCGGCGCCCGGCGGCUCGAGCCCGGGUAAGUGUAAGUAGUCUGCAUGCCGCCGGGCGCCAUGCCUGCAGGUCGACUCUAGAAAACAUG”, the binding signal in assay [1] is 5.73 log2 enrichment (interaction score); in assay [2], 4.59 log2 enrichment (interaction score); in assay [3] it was 5.77 log2 enrichment (interaction score).

With “GGCUAGAACUAGUGGAUCCCCCGGCGCCCGGCGGCUCGAGCCCGGGUAAGUGUUAAUAGUCUGCAUGCCGCCGGGCGCCAUGCCUGCAGGUCGACUCUAGAAAACAUG”, the binding signal in [4] is 3.67 log2 enrichment (interaction score); in [5], 4.22 log2 enrichment (interaction score).

Turning to “GGCUAGAACUAGUGGAUCCCCCGGCGCCCGGCGGCUCGAGCCCGGGUAAGUGUAUAUAGUCUGCAUGCCGCCGGGCGCCAUGCCUGCAGGUCGACUCUAGAAAACAUG”, in assay [6], the binding signal is 4.14 log2 enrichment (interaction score).

Regarding “GGCUAGAACUAGUGGAUCCCCCGGCGCCCGGCGGCUCGAGCCCGGGUAAGUGUAAAUCGUCUGCAUGCCGCCGGGCGCCAUGCCUGCAGGUCGACUCUAGAAAACAUG”, the binding signal in assay [7] is 7.51 log2 enrichment (interaction score); in assay [8], 1.44 log2 enrichment (interaction score); in assay [9] it was 3.98 log2 enrichment (interaction score).

In the case of “GGCUAGAACUAGUGGAUCCCCCGGCGCCCGGCGGCUCGAGCCCGGGUAAGUUUAAAUAGUCUGCAUGCCGCCGGGCGCCAUGCCUGCAGGUCGACUCUAGAAAACAUG”, the binding signal in assay [10] was 4.94 log2 enrichment (interaction score).

As for “GGCUAGAACUAGUGGAUCCCCCGGCGCCCGGCGGCUCGAGCCCGGGUAAGUGUAAAUAGUCUGCAUGCCGCCGGGCGCCAUGCCUGCAGGUCGACUCUAGAAAACAUG”, the binding signal in assay [11] was 3.42 log2 enrichment (interaction score); in [12] it was 2.99 log2 enrichment (interaction score); in [1], 2.43 log2 enrichment (interaction score); in assay [2], 0.2 log2 enrichment (interaction score); in assay [13], 3.59 log2 enrichment (interaction score); in assay [14] it was 0.78 log2 enrichment (interaction score). For the same sequence, the binding signal in [15] was 6.17 log2 enrichment (interaction score); in [16] it was 6.14 log2 enrichment (interaction score); in assay [17], 4.3 log2 enrichment (interaction score).

For the sequence “GGCUAGAACUAGUGGAUCCCCCGGCGCCCGGCGGCUCGAGCCCGGGUAAGUGUCAAUAGUCUGCAUGCCGCCGGGCGCCAUGCCUGCAGGUCGACUCUAGAAAACAUG”, the binding signal was 3.67 log2 enrichment (interaction score) in assay [18]; 4.63 log2 enrichment (interaction score) in assay [4]; 2.5 log2 enrichment (interaction score) in assay [19]; 3.23 log2 enrichment (interaction score) in [20]; 2.56 log2 enrichment (interaction score) in [14].

In the case of “GGCUAGAACUAGUGGAUCCCCCGGCGCCCGGCGGCUCGAGCCCGGGUAAGUGUAAAUUGUCUGCAUGCCGCCGGGCGCCAUGCCUGCAGGUCGACUCUAGAAAACAUG”, the binding signal in assay [7] was 5.43 log2 enrichment (interaction score); in assay [8], 2.61 log2 enrichment (interaction score).

Take “GGCUAGAACUAGUGGAUCCCCCGGCGCCCGGCGGCUCGAGCCCGGGUAAGUGCAAAUAGUCUGCAUGCCGCCGGGCGCCAUGCCUGCAGGUCGACUCUAGAAAACAUG”: in assay [17], the binding signal was 4.48 log2 enrichment (interaction score).

Regarding “GGCUAGAACUAGUGGAUCCCCCGGCGCCCGGCGGCUCGAGCCCGGGUAAGUGUAAUUAGUCUGCAUGCCGCCGGGCGCCAUGCCUGCAGGUCGACUCUAGAAAACAUG”, the binding signal is 5.28 log2 enrichment (interaction score) in assay [11], 4.71 log2 enrichment (interaction score) in [1], 0.78 log2 enrichment (interaction score) in assay [2] and 1.6 log2 enrichment (interaction score) in assay [3].

“GGCUAGAACUAGUGGAUCCCCCGGCGCCCGGCGGCUCGAGCCCGGGUAAGUGUAAAUGGUCUGCAUGCCGCCGGGCGCCAUGCCUGCAGGUCGACUCUAGAAAACAUG”: the binding signal in [7] was 2.46 log2 enrichment (interaction score).
